Data: PubChem BioAssay (Tox21)
Where “and” joins values, the source holds several entries; their conditions need not be identical. Equal entries are not always repeated. Records with an inconclusive call do not appear. Where a call stands in place of a potency, no number is given. More than one record can exist for a structure, and the calls need not agree. Calls of active or inactive are those of the source. Unless noted, calls come from the whole dose curve; as a rule, active = well fitted curve in the direction sought with a large enough effect in the repeat runs; inconclusive = weak or mixed curves; inactive = no such curve, though single readings can be large; an effect the other way counts as inactive or inconclusive.

Assays:
[1] = qHTS assay to identify small molecule agonists of the hypoxia (HIF-1) signaling pathway - cell viability counter screen (AID 1224844; calls by dose curve; note: nearly all actives have a fitted effect of over 50% in size; note: potency is the fitted concentration of half-maximal effect)
Outline: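 Cytotoxicity was measured in parallel with the HRE-driven beta-lactamase readout: after 17 hrs of compound exposure at 37C, HRE-bla ME-180 cells received CellTiter-Glo and luminescence was recorded 30 min later.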

[2] = qHTS assay to identify small molecule agonists of H2AX (AID 1224845; active = well fitted activation curve with a large enough effect in the signal ratio in the repeat runs, not every such curve was filed as active; the % refers to the signal ratio; note: potency is the fitted concentration of half-maximal effect)
Outline: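 Wild-type CHO-K1 cells, plated overnight, exposed 3hr at 37C to 15 concentrations (0.76% DMSO final). Lysed, then HTRF anti-pH2AX (S139) cryptate and anti-H2AX-d2 antibodies, 24 hr room temperature; 665/620 nm emission read.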

[3] = qHTS assay to identify small molecule antagonists of the estrogen related receptor (ERR) signaling pathway from Tox21 library (AID 1224848); note: nearly all actives have a fitted effect of over 50% in size; note: potency is the fitted concentration of half-maximal effect
Outline: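 Quantitative high-throughput format: ERR reporter cells (2,000/well) pre-incubated 6 h, treated 18 h at 37 C with compounds in DMSO alongside positive and negative controls, then read by ONE-Glo luminescence.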

[4] = qHTS assay to identify small molecule agonists of the estrogen related receptor (ERR) signaling pathway from Tox21 library (AID 1224849; calls by dose curve; note: nearly all actives have a fitted effect of over 15% in size); conditions: ERR reporter cell line, ONE-Glo luciferase, 18 h
Outline: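 Cells carrying the ERR reporter were plated and allowed to settle for 6 h, exposed to library compounds for 18 h at 37 C, then lysed with ONE-Glo and luminescence measured.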

[5] = qHTS RealTime-Glo MT Cell Viability Assay in HepG2 cells - 24 hour (AID 1224867); note: nearly all actives have a fitted effect of over 50% in size; note: potency is the fitted concentration of half-maximal effect
Outline: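 Cell number in HepG2 cultures estimated from NanoLuc luminescence generated by metabolic reduction of a prosubstrate by living cells. The homogeneous, nonlytic format allowed repeated reads at 0, 8, 16, 24, 32 and 40 h of compound exposure.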

[6] = qHTS RealTime-Glo MT Cell Viability Assay in HEK293 cells - 32 hour (AID 1224868); note: nearly all actives have a fitted effect of over 50% in size; note: potency is the fitted concentration of half-maximal effect
Outline: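 Homogeneous bioluminescent viability format in HEK293 cells (600 cells/well). Following 5 h at 37 C/5% CO2, 23 nL compound was pintooled; the signal was measured repeatedly during 40 h incubation.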

[7] = A CellTox Green Cytotoxicity Assay to monitor cytotoxicity in HEK293 cells - 0 hour (AID 1224869); note: nearly all actives have a fitted effect of over 50% in size; note: potency is the fitted concentration of half-maximal effect
Outline: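 Cells (HEK293, 600/well) and dye reagent are dispensed together. After 5 h at 37 C, 23 nL compound is pinned in. Plates stay at 37 C for 40 h with fluorescence read at 0h, 8h, 16h, 24h, 32h and 40h.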

[8] = qHTS RealTime-Glo MT Cell Viability Assay in HepG2 cells - 40 hour (AID 1224870); note: nearly all actives have a fitted effect of over 50% in size; note: potency is the fitted concentration of half-maximal effect
Outline: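 HepG2 cells (600/well) mixed with RealTime-Glo MT reagent, settled 5 h at 37 C/5% CO2 before compound addition. Nonlytic NanoLuc luminescence from viable-cell prosubstrate reduction read repeatedly during 40 h treatment at 37 C.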

[9] = qHTS assay to identify small molecule agonists of H2AX - cell viability counter screen (AID 1224847; calls by dose curve; note: nearly all actives have a fitted effect of over 30% in size; note: potency is the fitted concentration of half-maximal effect)
Outline: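 Compounds tested at 15 concentrations were incubated 3 hr at 37C with wild-type CHO-K1 cells; cellular ATP-based luminescence (CellTiter-Glo) indicated viability.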

[10] = qHTS assay to identify small molecule agonists of the hypoxia (HIF-1) signaling pathway (AID 1224846; active = well fitted activation curve with a large enough effect in the signal ratio in the repeat runs, not every such curve was filed as active; the % refers to the signal ratio)
Outline: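 Compounds from the Tox21 10K library, dissolved in DMSO, are tested for induction of a hypoxia response element–controlled beta-lactamase reporter in ME-180 cells. Exposure lasts 17 hrs at 37C after a 5 hr settling period, followed by CCF4-AM FRET substrate.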

[11] = at 92.4 µM (top of the series) unless noted

SMILES: C=CC(=O)OCCn1c(=O)n(CCOC(=O)C=C)c(=O)n(CCOC(=O)C=C)c1=O
- Potency [1]: 12.3 µM (active)
- Potency [2]: 25.3 µM (active)
- Potency [3]: inactive
- activity change, positive = activation [4, 11]: -78.2% (inactive)
- Potency [5]: 21.9 µM (active)
- Potency [6]: 11 µM (active)
- Potency [7]: inactive
- Potency [8]: 19.5 µM (active)

SMILES: CCCCCCC[N+](CC)(CC)CCCCc1ccc(Cl)cc1
- Potency [1]: inactive
- Potency [2]: inactive
- Potency [9]: inactive
- Potency [6]: 1.9 µM (active)
- Potency [7]: inactive
- Potency [8]: 23.9 µM (active)

SMILES: Cc1cccc(N(C)C(=S)Oc2ccc3c(c2)C2CCC3C2)c1 (stereo unspecified)
- Potency [1]: inactive
- Potency [2]: inactive
- Potency [3]: inactive
- activity change, positive = activation [4, 11]: -2.97% [at 42.5 µM] (inactive)
- Potency [5]: inactive
- Potency [6]: inactive
- Potency [7]: inactive
- Potency [8]: inactive

SMILES: c1cc(C(c2ccc(OCC3CO3)cc2)c2ccc(OCC3CO3)cc2)ccc1OCC1CO1 (stereo unspecified)
- Potency [1]: inactive
- Potency [2]: inactive
- Potency [9]: inactive
- Potency [7]: inactive
- Potency [8]: 54.9 µM (active)

SMILES: CCCCN1CCCC[C@H]1C(=O)Nc1c(C)cccc1C
- Potency [1]: inactive
- Potency [2]: inactive
- Potency [9]: inactive
- Potency [5]: inactive
- Potency [6]: inactive
- Potency [7]: inactive
- Potency [8]: inactive

SMILES: CCCC1O[C@@H]2C[C@H]3[C@@H]4CCC5=CC(=O)C=C[C@]5(C)[C@H]4[C@@H](O)C[C@]3(C)[C@]2(C(=O)CO)O1 (stereo partly specified)
- Potency [1]: 49 µM (active) and 54.9 µM (active)
- Potency [2]: inactive
- Potency [3]: 27.3 µM (active) and 34.4 µM (active)
- activity change, positive = activation [4, 11]: -61.9% (inactive) and -49.1% (inactive)
- Potency [5]: inactive
- Potency [6]: 24.6 µM (active) and 43.6 µM (active)
- Potency [7]: inactive
- Potency [8]: inactive

SMILES: CCCCCCOC(=O)c1ccc(O)cc1
- Potency [1]: inactive
- Potency [2]: inactive
- Potency [3]: inactive
- activity change, positive = activation [4, 11]: 67.7% (active) and 70.3% (active)
- Potency [5]: inactive
- Potency [6]: 43.7 µM (active) and 21.9 µM (active)
- Potency [7]: inactive
- Potency [8]: inactive

SMILES: CC(=O)OCC(C)OC(C)=O (stereo unspecified)
- Potency [1]: inactive
- Potency [2]: inactive
- Potency [5]: inactive
- Potency [6]: inactive
- Potency [7]: inactive
- Potency [8]: inactive

SMILES: CSc1cnc(C)cn1
- Potency [1]: inactive
- Potency [2]: inactive
- Potency [9]: inactive
- Potency [5]: inactive
- Potency [6]: inactive
- Potency [7]: 56.4 µM (active)
- Potency [8]: inactive

SMILES: CCCCCOC(=O)CCCC
- Potency [1]: inactive
- Potency [2]: inactive
- Potency [5]: inactive
- Potency [6]: inactive
- Potency [7]: inactive
- Potency [8]: inactive

SMILES: Cc1cc(CCN2CCN(c3nsc4ccccc34)CC2)cc2c1NC(=O)CC2(C)C
- Potency [1]: 38.9 µM (active)
- Potency [2]: inactive
- Potency [3]: 5.45 µM (active)
- activity change, positive = activation [4, 11]: -74.7% (inactive)
- Potency [5]: 54.9 µM (active)
- Potency [6]: 7.76 µM (active)
- Potency [7]: inactive

SMILES: CC(C)(C)c1ccc(C(=O)O)cc1
- Potency [1]: inactive
- Potency [2]: inactive
- Potency [5]: inactive
- Potency [6]: inactive
- Potency [7]: inactive
- Potency [8]: inactive

SMILES: CC(C)(C)C(=O)OCOC(=O)[C@@H]1N2C(=O)[C@@H](NC(=O)[C@H](N)c3ccccc3)[C@H]2SC1(C)C
- Potency [1]: inactive
- Potency [2]: inactive
- Potency [3]: inactive
- activity change, positive = activation [4, 11]: 0.778% [at 42.5 µM] (inactive)
- Potency [5]: inactive
- Potency [6]: inactive
- Potency [7]: inactive
- Potency [8]: inactive

SMILES: CCOC(=O)/C=C(C)/C=C/C=C(C)/C=C/c1c(C)cc(OC)c(C)c1C
- Potency [1]: inactive
- Potency [2]: inactive
- Potency [5]: inactive
- Potency [7]: inactive
- Potency [8]: inactive

SMILES: CCCCCCCCCCCCCCCS(=O)(=O)Oc1ccccc1
- Potency [1]: inactive
- Potency [2]: inactive
- Potency [9]: inactive
- Potency [5]: inactive
- Potency [6]: inactive
- Potency [7]: inactive
- Potency [8]: inactive

SMILES: Cc1nc(-c2ccc3c(c2)CCN(CCC2CCC(NC(=O)/C=C/c4ccc(F)cc4)CC2)CC3)no1 (stereo unspecified)
- Potency [1]: inactive
- Potency [2]: inactive
- Potency [9]: inactive
- Potency [5]: inactive
- Potency [7]: inactive
- Potency [8]: inactive

SMILES: COC(=O)C1=C(C)NC(C)=C(C(=O)OCC(C)C)C1c1ccccc1[N+](=O)[O-] (stereo unspecified)
- Potency [1]: 49 µM (active)
- Potency [10]: inactive
- Potency [9]: 127 µM (active) and inactive
- Potency [3]: 12.2 µM (active) and 21.1 µM (active)
- activity change, positive = activation ([4]; at 42.5 µM (top of the series)): -46.2% (inactive)
- activity change, positive = activation ([4]; at 92.4 µM (top of the series)): -62.2% (inactive)
- Potency [5]: 49 µM (active)
- Potency [6]: 21.9 µM (active)
- Potency [7]: inactive
- Potency [8]: 49 µM (active) and inactive

SMILES: O=[N+]([O-])c1ccccc1Nc1ccccc1
- Potency [1]: inactive
- Potency [2]: inactive
- Potency [9]: inactive
- Potency [5]: inactive
- Potency [6]: inactive
- Potency [7]: inactive
- Potency [8]: inactive

SMILES: OCCCCCCCCCCCCBr
- Potency [1]: 44.3 µM (active)
- Potency [2]: inactive
- Potency [5]: inactive
- Potency [6]: 9.92 µM (active)
- Potency [7]: inactive
- Potency [8]: inactive
